Data published in PubChem BioAssay (NCI).
“And” between values parts separate entries of the source, which are not always exact repeats. Identical values can stand only once. The panel holds about 83,000 compounds, 20% with a hit somewhere; the sample as a whole holds those more often.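 Single-concentration screen, 48 h exposure, 96-well plates. Endpoint: percent growth. Below 10 = active.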 The source made the active and inactive calls.

test system: MDA-MB-468 breast; assay: NCI-60 one-dose screen, 48 h (100 = growth as untreated, 0 = no growth, -100 = all killed); details: 10 µM unless noted

Q: With `O=C1OC(C(O)C(O)CO)C(O)=C1O` (stereo not given) as the compound, how does the growth read?
A: The growth was 88.7% (inactive) and 117% (inactive).

Q: How did the growth turn out when `CCN(CC)CCn1c2ccc(O)cc2c2sc3cc(OC)ccc3c(=O)c21` was run?
A: Its growth is 33.8% (inactive).

Q: For `COc1ccc(C2C=C(c3ccc(OC)c(OC)c3)N=C3SC=CN32)c(Br)c1` (stereo not given), which growth is on record?
A: Its growth is 54.5% (inactive).

Q: With `COc1cc(OC)c(/C=C/S(=O)(=O)Cc2ccc(OC)c(N)n2)c(OC)c1` as the compound, how does the growth read?
A: The growth was 13.5% (inactive).

Q: With `O=C1Nc2ccc(F)cc2/C1=C\C(=O)c1ccc(NS(=O)(=O)c2ccccc2)cc1` as the compound, how does the growth read?
A: Its growth is 90.3% (inactive).

Q: `NC1=Nc2cc(OCCCCN3Cc4ccccc4C3)c(OCC3CC3)cc2C12CCCC2` was tested. Which growth did it give?
A: The growth was 7.97% (active).

Q: `COc1cccc(-c2nc(-c3ccc(NC(=O)c4ccccc4)cc3)[nH]c2-c2ccnc(Br)c2)c1` was tested. Which growth did it give?
A: The growth was 28.8% (inactive).

Q: Which growth does the source give for `CCC1CCc2nc3sc(C(=O)Nc4ccccc4F)c(N)c3cc2C1` (stereo not given) here?
A: Its growth is 25% (inactive).

Q: `COc1ccc(CCN2C(=O)C(C)(C)SC2=S)cc1OC` was tested. Which growth did it give?
A: The growth was 105% (inactive).

Q: Which growth does the source give for `CC(C)C(=O)OCCOc1ccc(C(C)(C)C)cc1` here?
A: The growth was 102% (inactive).

Q: Which growth does the source give for `CCCCn1sc(=O)n(Cc2ccc(CNC(=O)OCc3ccc4c(Cl)cc(Cl)c(O)c4n3)cc2)c1=O` here?
A: The growth was 72.4% (inactive).

Q: With `Cc1ccc(S(N)(=O)=O)cc1Cl` as the compound, how does the growth read?
A: The growth was 111% (inactive).

Q: With `COC(=O)c1nc(N)nc(C(=O)OC)c1C(=O)c1ccc(F)cc1` as the compound, how does the growth read?
A: Its growth is 101% (inactive).

Q: For `O=C(NNc1nc2cc(F)ccc2n2cncc12)c1cnccn1`, which growth is on record?
A: The growth was 31.7% (inactive).

Q: With `CCCCCN(CCCCC)CC(O)c1cc(C)c2ccc3cc(C(C)C)ccc3c2c1` (stereo not given) as the compound, how does the growth read?
A: Its growth is -71.1% (active).

Q: How did the growth turn out when `O=C(Nc1ccc(I)cc1)c1cccc([N+](=O)[O-])c1O` was run?
A: The growth was 2.17% (active).

Q: With `CC(C)(C)n1cc(-c2ccnc(NCCCNS(=O)(=O)c3ccc(Cl)cc3)c2)c(-c2cccc(F)c2)n1` as the compound, how does the growth read?
A: The growth was 48.4% (inactive).

Q: `Nc1nc2c(s1)CCc1cn(S(=O)(=O)c3ccccc3)cc1-2` was tested. Which growth did it give?
A: Its growth is 83.2% (inactive).

Q: Which growth does the source give for `O=S(=O)(NCCNc1cc(-c2c(-c3cccc(O)c3)nc3sccn23)ccn1)c1ccc(Cl)cc1` here?
A: The growth was 51.5% (inactive).

Q: For `N/C(=N\OC(=O)CSc1nc2ccccc2s1)c1ccc2ccccc2c1`, which growth is on record?
A: The growth was 102% (inactive).

Q: `CN[C@]12CC3(C=CC(=O)C=C3)O[C@@]1(Cc1ccc(OC)cc1)N(C)C(=O)N2` was tested. Which growth did it give?
A: Its growth is 36.4% (inactive).

Q: `Nn1c(=O)n(-c2cccc(C(F)(F)F)c2)c(=O)c2cc(-c3ccc(F)cc3F)ccc21` was tested. Which growth did it give?
A: The growth was -5.36% (active).

Q: Which growth does the source give for `Cc1onc(-c2ccccc2Cl)c1C(=O)N[C@@H]1C(=O)N2[C@@H]1SC(C)(C)[C@@H]2C(=O)O` here?
A: Its growth is 109% (inactive).

Q: With `O=C([O][Sn]([O]C(=O)c1ccccn1)([c]1ccccc1)[c]1ccccc1)c1ccccn1` as the compound, how does the growth read?
A: Its growth is -23.8% (active).

Q: Which growth does the source give for `COc1ccc(-c2nc3sc(C)nn3c2-c2nc3cc(C)c(C)cc3[nH]2)cc1` here?
A: The growth was 113% (inactive).

Q: Which growth does the source give for `NC1=NN=C(N)C1=Cc1cc2ccccc2n2nnnc12` here?
A: Its growth is 94.8% (inactive).

Q: Which growth does the source give for `N#Cc1ccc(O)c(C2=NCC(Cc3ccccc3)O2)c1` (stereo not given) here?
A: Its growth is 33.5% (inactive).

Q: `CC(C)=CCCC(C)c1ccc(C)c2c1OCN(CC1CCNCC1)C2` (stereo not given) was tested. Which growth did it give?
A: The growth was 7.48% (active).

Q: With `Cc1cccc(NC(=O)c2sc3nc4c(cc3c2N)CCCC4)c1C` as the compound, how does the growth read?
A: Its growth is 19.3% (inactive).

Q: How did the growth turn out when `Oc1ccc(Cc2ccc(O)c(C3CC(c4ccc(Cl)cc4)=NN3)c2)cc1C1CC(c2ccc(Cl)cc2)=NN1` (stereo not given) was run?
A: Its growth is 23.3% (inactive).

Q: With `Clc1ccc2c(c1)N(C1CCCN(Cc3ccccc3)C1)c1ccccc1S2` (stereo not given) as the compound, how does the growth read?
A: Its growth is 29.5% (inactive).

Q: Which growth does the source give for `COc1cc(/C=C/C(=O)Nc2ccc3c(c2)/C(=C\c2cccn2C)C(=O)N3)cc(OC)c1OC` here?
A: Its growth is 47.4% (inactive).

Q: `CN1CCN(Cc2ccc(NC(=O)c3nc4ccc5[nH]ncc5c4c4c3CCC4)cc2C(F)(F)F)CC1` was tested. Which growth did it give?
A: Its growth is -59.2% (active).

Q: Which growth does the source give for `Cc1ccc2nc3[nH]c(=O)[nH]c(=O)c3c(N)c2c1` here?
A: Its growth is 88.3% (inactive).

Q: With `CCCCCCNC(=O)Oc1ccc(/C(=C(/C)c2ccccc2)c2ccc(OCCN3CCCCCC3)cc2)cc1` as the compound, how does the growth read?
A: Its growth is 9.72% (active).

Q: How did the growth turn out when `Cc1cc(C(=O)O)c(C)n1-c1cccc(C(=O)O)c1` was run?
A: Its growth is 70.1% (inactive).

Q: With `COc1ccccc1OC(=O)Oc1ccccc1OC` as the compound, how does the growth read?
A: Its growth is 106% (inactive) and 119% (inactive).

Q: Which growth does the source give for `CCCCn1c(-c2ccc(C(=O)O/N=C(\N)c3ccc4ccccc4c3)cc2)nc(-c2ccccc2)c1-c1ccccc1` here?
A: The growth was 79.9% (inactive).

Q: For `Cc1ccc(-c2nc3nc(-c4ccc(F)cc4)nc(N4CCNCC4)c3o2)cc1`, which growth is on record?
A: Its growth is 54.3% (inactive).

Q: With `CNC(=O)c1cc(-c2ccc(NC(=S)Nc3cccc(C(F)(F)F)c3)cc2)nc2cccnc12` as the compound, how does the growth read?
A: The growth was 47.9% (inactive).
